HEK cytotox – HEK 293 cell cytotoxicity | Potency, µM (doses to about 115 µM), inactives show at the highest dose activity change, negative = cytotoxicity, usual class: inhibitors | 6.6% of 94,000 active | HEK 293 viability, ATP luminescence (CellTiter-Glo), 48-72 h | AID 1345083; further: nearly all actives have a fitted effect of over 60% in size
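HEK 293 seeded at 250 cells/well receive compound via pintool. After 48 or 72 hr at 37 degree Celsius, 5% CO2 and 95% humidity, CellTiter-Glo is dispensed and luminescence read following 10 min at room temperature.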
NPR1 antag – antagonists of human natriuretic peptide receptor Npr1; 1.6% of 76,000 active; Potency, µM (titrated, usually from 46.3 µM), inactives show at the highest dose activity change, negative = inhibition, most hits filed as inhibitors; AID 1347048; HEK293 hNpr1 GloSensor cGMP, ANP-stimulated luminescence; calls by dose curve; further: nearly all actives have a fitted effect of over 60% in size
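Compound pre-incubated 30 min at room temperature on GloSensor-loaded HEK293 cells stably carrying hNpr1 and the pGS-40F cGMP biosensor. Stimulation uses hNppA at 0.1 nM final; luminescence is taken at baseline and 20 min post-agonist.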
3T3 cytotox – cytotoxic compounds in NIH 3T3 cells | 4.3% of 94,000 active | NIH 3T3 viability, CellTiter-Glo ATP luminescence, 48-72 h | Potency, µM (series often up to 96.7 µM), for the others: at the top dose activity change, negative = cytotoxicity, hits mostly inhibitors; further: nearly all actives have a fitted effect of over 55% in size
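Luminescent ATP readout (CellTiter-Glo, 10 min RT) after 48 or 72 hr compound exposure of NIH 3T3 cells seeded at 400 cells/well in 1536-well format; quantitative HTS.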
Luciferase inh – Photinus pyralis luciferase inhibition | 2.5% of 76,000 active | Potency, µM (titrated, usually from 115 µM), usual class: inhibitors | purified P. pyralis luciferase, luminescence, biochemical | P08659; further: nearly all actives have a fitted effect of over 65% in size
Target sequence (P08659 whole entry, looked up): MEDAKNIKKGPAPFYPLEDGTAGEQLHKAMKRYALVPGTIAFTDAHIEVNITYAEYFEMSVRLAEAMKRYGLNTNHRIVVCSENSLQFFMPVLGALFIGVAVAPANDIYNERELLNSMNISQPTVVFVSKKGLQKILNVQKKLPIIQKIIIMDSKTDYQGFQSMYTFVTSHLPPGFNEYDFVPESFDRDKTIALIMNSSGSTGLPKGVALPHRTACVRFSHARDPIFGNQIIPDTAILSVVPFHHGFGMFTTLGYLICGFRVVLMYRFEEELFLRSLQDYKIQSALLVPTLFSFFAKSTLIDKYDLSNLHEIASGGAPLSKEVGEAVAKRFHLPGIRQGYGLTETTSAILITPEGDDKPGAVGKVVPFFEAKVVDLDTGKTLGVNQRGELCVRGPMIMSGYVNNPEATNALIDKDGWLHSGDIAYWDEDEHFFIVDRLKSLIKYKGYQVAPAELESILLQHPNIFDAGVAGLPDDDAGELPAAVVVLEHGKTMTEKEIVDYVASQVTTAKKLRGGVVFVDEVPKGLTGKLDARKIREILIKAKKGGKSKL
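Luminescence read by CCD imaging after purified firefly luciferase (10nM final) was added to substrate buffer holding 10uM D-luciferin and 10uM ATP, pH 7.5, pre-dosed with compound.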
* hit, by the source's call; i = inactive; ? = inconclusive; . = no result shown; [ ] = remark or other dose. The list is not random: actives were taken first. Their share in the collection is about 11%. Unless noted, the call rests on the fitted dose curve; in most records, active means well fitted curve in the direction sought with a large enough effect; inconclusive means small, poorly fitted or top-dose-only effect, or another doubt; inactive means no such curve, though single readings can be large; an effect the other way counts as inactive or inconclusive. On the % scale 0 is the no-effect control and ±100 the full control effect; potency means the concentration at half of the fitted maximal effect.

SMILES	HEK cytotox	NPR1 antag	3T3 cytotox	Luciferase inh
CC(=O)c1cccc(NC(=O)OC[C@H]2C[C@@H]3CCN2C[C@@H]3c2cc(C3CCCC3)nc(C)n2)c1	14.1µM*	-7.7%	?	i
COc1cc2c(cc1CCc1ccccc1)N(C(=O)Cc1ccc3c(c1)OCO3)CC21CCN(C(C)=O)CC1	-24.2%	-16.8%	?	i
Cc1ccc(S(=O)(=O)NC[C@H]2C[C@@H]3CCN2C[C@@H]3CN2CCN(c3ccccn3)CC2)cc1	-18.7%	-6.0%	-25.2%	i
Cc1noc(C)c1CC(=O)N1[C@H]2CC[C@@H]1c1cnc(-c3ccc(F)cc3)nc1C2	?	-15.9%	?	i
Cn1nc(-c2ccc3ccccc3c2)cc1[C@H]1CN2CC[C@H]1C[C@@H]2CNC(=O)Nc1cccc(C#N)c1	?	3.8%	44.7µM*	i
CCCCC1CN2CCCC2CN1 (stereo not given)	i	.	i	.
COc1cc2c(cc1OCc1ccccc1)N(C(=O)COc1ccccc1)CC21CCN(C)CC1	28.2µM*	0.2%	22.4µM*	i
CN(C)c1ccc(C(=O)NC[C@H]2C[C@@H]3CCN2C[C@@H]3c2cc(C3CCCCC3)nn2C)cc1	?	1.9%	?	i
N#CC1(c2ccccc2)CCN(C(=O)c2ccc3nccn3c2)CC1	-13.6%	-4.0%	-26.4%	i
COc1cc2c(cc1OCc1ccccc1)N(C(=O)Cc1ccc3c(c1)OCO3)CC21CCN(C)CC1	79.4µM*	6.5%	?	i
COc1cc2c(cc1OC1CCCC1)NC(=O)C21CCN(C(=O)c2cccc(C#N)c2)CC1	?	-9.6%	22.4µM*	i
Cn1cccc1CN1CCC2(CC1)C(=O)Nc1ccccc12	?	.	-14.1%[138 µM]	.
CCNC(=O)NC[C@H]1C[C@@H]2CCN1C[C@@H]2c1cc(C2CCCCC2)nn1C	?	-2.6%[70.6 µM]	?	i
COc1ccc(S(=O)(=O)NC[C@H]2C[C@@H]3CCN2C[C@@H]3CN2CCc3ccccc32)cc1	28.2µM*	1.8%[70.6 µM]	39.8µM*	i
COc1ccc(C(=O)NC[C@H]2C[C@@H]3CCN2C[C@@H]3c2cc(-c3ccc(N(C)C)cc3)nc(C)n2)cc1	25.1µM*	-5.7%	39.8µM*	i
COc1ccccc1-c1cc([C@H]2CN3CC[C@H]2C[C@@H]3CNS(=O)(=O)c2ccccc2)n(C)n1	?	0.7%	31.6µM*	i
Cn1cc(CN2CCOC[C@H](O)C2)c2ccccc21	63.1µM*	3.8%[70.6 µM]	89.1µM*	i
COc1ccc(-c2cc([C@H]3CN4CC[C@H]3C[C@@H]4CNC(=O)COc3ccccc3)n(C)n2)cc1	?	-26.5%	?	i
COc1cc2c(cc1OC1CCCC1)NC(=O)C21CCN(Cc2cccc(O)c2)CC1	89.1µM*	-9.5%[70.6 µM]	25.1µM*	i
O=C(C1CCCC1)N1CCC(C(=O)O)(c2ccccc2)CC1	-11.5%	.	-14.6%	.
Cc1ccc(S(=O)(=O)NC[C@H]2C[C@@H]3CCN2C[C@@H]3CN2CCCCC2)cc1	?	4.4%[70.6 µM]	-22.7%[174 µM]	i
Cn1nc(-c2ccc(F)cc2)cc1[C@H]1CN2CC[C@H]1C[C@@H]2CNC(=O)c1cccs1	44.7µM*	-19.0%[70.6 µM]	56.2µM*	i
COc1cc2c(cc1OCc1ccccc1)NC(=O)C21CCN(c2ncccn2)CC1	?	-26.6%[70.6 µM]	?	i
c1ccc(CC2CN3CCCC3CN2)cc1 (stereo not given)	i	.	-2.9%[174 µM]	.
COc1cc2c(cc1OCc1ccccc1)N(C(=O)C1CCC(C)CC1)CC21CCN(C)CC1 (stereo not given)	28.2µM*	-3.4%	20µM*	i
SMILES	HEK cytotox	NPR1 antag	3T3 cytotox	Luciferase inh
Cc1ncc2c(n1)C[C@@H]1CC[C@H]2N1C(=O)c1ccoc1	4.2%	9.2%	i	i
Cc1cccc(CC(=O)N2CCN(Cc3ccc(=O)n(C)c3)CC2)c1	-11.8%	-12.0%	-3.0%	i
COc1ccccc1-c1cc([C@H]2CN3CC[C@H]2C[C@@H]3COC(=O)Nc2ccccc2)n(C)n1	?	-2.3%	?	i
CN1Cc2ccccc2-n2ccnc2C12CCN(C(=O)C1CCC1)CC2	11.8%	6.0%	i	i
Cn1nc(-c2ccccc2)cc1[C@H]1CN2CC[C@H]1C[C@@H]2CNC(=O)Nc1ccccc1	50.1µM*	-0.3%[70.6 µM]	50.1µM*	i
CCOC(=O)[C@H]1CN(C(=O)NC2CCCC2)[C@]2(C)C(=O)N(CCOC(C)=O)c3ccccc3[C@H]12	-24.1%[57.5 µM]	.	?	.
Cc1nc(-c2ccc(N(C)C)cc2)cc([C@H]2CN3CC[C@H]2C[C@@H]3COC(=O)Nc2ccc(C(C)C)cc2)n1	3.55µM*	?	3.55µM*	?
COc1cc2c(cc1Oc1ccccc1)NC(=O)C21CCN(Cc2ccccc2)CC1	28.2µM*	?	28.2µM*	i
COc1ccc(-c2cc([C@H]3CN4CC[C@H]3C[C@@H]4CNC(=O)Nc3ccccc3)n(C)n2)cc1	?	1.8%	79.4µM*	i
COc1cc2c(cc1OCc1ccccc1)NC(=O)C21CCN(C(C)=O)CC1	?	-3.0%[70.6 µM]	39.8µM*	?
CCc1ccc(C(=O)N2CCC3(CC2)c2nccn2-c2ccccc2CN3C)cc1	?	-2.1%	-8.1%	i
Cc1ccsc1C(=O)N1[C@H]2CC[C@@H]1c1cnc(-c3ccccc3)nc1C2	10µM*	.	?	.
CCC(CC)c1cc([C@H]2CN3CC[C@H]2C[C@@H]3CNC(=O)C(C)(C)C)nc(-c2ccncc2)n1	?	-2.5%	?	i
O=C(NCc1ccco1)N1C[C@@H](c2ccc(F)cc2)[C@@H]2[C@H]1C1CCN2CC1	-14.2%	1.9%	-20.0%	i
COc1cc2c(cc1CCc1ccccc1)N([S+](=O)([O-])c1ccc3c(c1)CCO3)CC21CCN(C(C)=O)CC1	?	-2.8%	25.1µM*	i
COc1cc2c(cc1OCC1CC1)NC(=O)C21CCN(Cc2ccccc2O)CC1	?	-17.5%[70.6 µM]	39.8µM*	i
COc1ccc(OC)c(S(=O)(=O)NC[C@H]2C[C@@H]3CCN2C[C@@H]3c2cc(-c3ccc(F)cc3)nn2C)c1	28.2µM*	-19.8%	?	i
Cc1nc(C)c(C(=O)N2[C@H]3CC[C@@H]2c2cnc(-c4ccc(F)cc4)nc2C3)s1	?	15.8µM*	-20.8%	?
CNC(=O)[C@@H]1[C@@H](c2ccccc2)CN2CCN(C(C)=O)C[C@H]12	-6.9%	.	?	.
COc1ccccc1-c1cc([C@H]2CN3CC[C@H]2C[C@@H]3COC(=O)Nc2ccc(C(C)(C)C)cc2)n(C)n1	25.1µM*	-1.8%	22.4µM*	i
CC1CCN(C[C@H]2CN3CC[C@H]2C[C@@H]3CNC(=O)c2ccc3c(c2)OCO3)CC1	-9.6%[172 µM]	-2.9%[70.6 µM]	?	i

High-throughput results as filed in PubChem.
